# From PubChem
# Sfp inh = qHTS Assay for Inhibitors of Bacillus subtilis Sfp phosphopantetheinyl transferase (PPTase). 4'-phosphopantetheinyl transferase ffp (Bacillus subtilis), Q9F4F7. AID 1490, 2009. Biochemical Sfp PPTase activity, qHTS. 3.5% of 310,000 active. Potency, µM, without a hit: largest response in the series, negative = inhibition, most hits filed as inhibitors;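 note: the enzyme is Sfp with the accession as filed and its product quenches rhodamine fluorescence; potency is the fitted concentration of half-maximal effect; 0% = enzyme reaction without inhibitor and -100% = no enzyme wells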
#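 Reaction rates are the 30-min fluorescence difference (ex 525, em 598 nm) in wells containing 15 nM Sfp, 5 uM rhodamine-CoA and 12.5 uM BHQ-2-YbbR at pH 7.6 with 10 mM MgCl2.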
# miR-21 reporter = qHTS Assay for Modulators of miRNAs and/orActivators of miR-21; HeLa miR-21 FLuc reporter, luciferase, 48 h; Potency, µM (series often up to 38.3 µM), for inactives: top-dose activity change, positive = activation, hits mostly activators; 340,000 tested, under 10 active; AID 2288, 2010;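 note: % of control where 0% means no effect; miR-21 action dims this reporter so a rising signal means less miR-21 action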
#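 HeLa cells stably expressing CMV-driven firefly luciferase with a downstream miR-21 binding sequence, endogenously expressing miR-21, were treated with titrations (up to about 40uM final) for 48 hours at 37 degree Celsius. Luciferase luminescence was read after lysis.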
# G9a inh = qHTS Assay for Inhibitors of Histone Lysine Methyltransferase G9a. 8.8% of 350,000 active. AID 504332, 2011. G9a H3K9 monomethylation, AlphaScreen, 2 h. Potency, µM (titrated, usually from 102 µM), inactives show top-dose activity, negative = inhibition, most hits filed as inhibitors. Histone-lysine N-methyltransferase EHMT2 (Homo sapiens), Q96KQ7; note: potency is the fitted concentration of half-maximal effect; % is set by controls: 0 for no effect and ±100 for the full control effect; nearly all actives have a fitted effect of over 75% in size
# Target sequence (Q96KQ7 913-1193 limits assumed): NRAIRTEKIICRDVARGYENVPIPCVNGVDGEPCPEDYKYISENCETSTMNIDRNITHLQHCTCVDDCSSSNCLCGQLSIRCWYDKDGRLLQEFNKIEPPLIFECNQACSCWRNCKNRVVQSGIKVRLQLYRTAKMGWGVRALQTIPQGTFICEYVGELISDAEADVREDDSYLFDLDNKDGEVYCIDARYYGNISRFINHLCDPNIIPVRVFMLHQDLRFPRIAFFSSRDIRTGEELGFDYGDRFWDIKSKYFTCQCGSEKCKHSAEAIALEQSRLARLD
#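 Chemiluminescent proximity detection of H3K9 monomethylation, read after 10 min bead incubation in the dark. Reaction: 20 nM G9a, 500 nM biotin-H3K9 peptide, 20 uM SAM cofactor, 2 h, room temperature, following 15 min enzyme-compound preincubation.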
# ALDH1A1 inh = qHTS Assay for Inhibitors of Aldehyde Dehydrogenase 1 (ALDH1A1) | Aldehyde dehydrogenase 1A1 (Homo sapiens), P00352 | Purified ALDH1A1, NADH fluorescence, propionaldehyde substrate | Potency, µM (doses to about 75.3 µM), without a hit: at the highest dose activity, negative = inhibition, actives largely listed as inhibitors | 7.3% of 220,000 active; active = well fitted inhibition curve with a large enough effect, not every such curve was filed as active; inconclusive = small, poorly fitted or top-dose-only effect, or another doubt; inactive = no such curve, though single readings can be large or run the other way;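 note: potency is the fitted concentration of half-maximal effect; plate controls were no enzyme wells and a reference inhibitor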
# LMNA splice mod = qHTS Assay for Modulators of Lamin A Splicing. HeLa LMNA splicing GFP/RFP minigene ratio, 48 h. Potency, µM (highest dose often 46.1 µM), inactives show at the top dose ratio change, negative = inhibition, hits mostly inhibitors. 0.01% of 200,000 active. AID 1487, 2009; active = well fitted inhibition curve with a large enough effect in the signal ratio, with a control signal flat, not every such curve was filed as active; inconclusive = small, poorly fitted or top-dose-only effect, or effect the other way, or a change in a side signal; the % refers to the signal ratio; note: potency is the fitted concentration of half-maximal effect; % is set by controls: 0 for no effect and ±100 for the full control effect
#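 S3 HeLa stable clones carrying a lamin A-EGFP splicing minigene plus DsRed2 were seeded at 600 cells/well in Opti-MEM with 2% FBS, pin-dosed and incubated 48 h at 37°C. Acumen cytometry (488 nm) gave the GFP/RFP total-intensity ratio.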
# JMJD2E inh = qHTS Assay for Inhibitors of Human Jumonji Domain Containing 2E (JMJD2E) | AID 2147, 2009 | JMJD2E catalytic domain, FDH-coupled NADH fluorescence (FDH is formaldehyde dehydrogenase) | 1.6% of 230,000 active | Potency, µM (highest dose often 57.1 µM), for inactives: at the top dose activity change, negative = inhibition, actives largely listed as inhibitors; active = well fitted inhibition curve with a large enough effect, not every such curve was filed as active; inconclusive = small, poorly fitted or top-dose-only effect, or another doubt; inactive = no such curve, though single readings can be large or run the other way;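 note: potency is the fitted concentration of half-maximal effect; 0% = wells with enzyme and -100% = buffer wells without enzyme; nearly all actives have a fitted effect of over 50% in size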
# Target sequence (B2RXH2 1-337 limits assumed): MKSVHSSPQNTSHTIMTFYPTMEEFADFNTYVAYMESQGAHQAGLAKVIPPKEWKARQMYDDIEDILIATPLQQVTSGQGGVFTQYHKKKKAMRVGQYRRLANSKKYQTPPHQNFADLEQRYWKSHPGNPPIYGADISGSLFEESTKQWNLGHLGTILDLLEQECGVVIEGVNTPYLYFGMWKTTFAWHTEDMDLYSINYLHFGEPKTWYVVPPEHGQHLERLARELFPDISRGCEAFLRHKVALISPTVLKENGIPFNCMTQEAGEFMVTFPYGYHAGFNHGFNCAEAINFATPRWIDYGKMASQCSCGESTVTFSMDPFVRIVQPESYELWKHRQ
# Active calls of the source: *; ? = inconclusive; nt = no result shown; ! = repeats disagree; [ ] = another dose, or the depositor's remark. The list is not random: actives were taken first. Their share in the collection is about 13%. Unless noted, calls come from the whole dose curve; as a rule, active = well fitted curve in the direction sought with a large enough effect; inconclusive = small, poorly fitted or top-dose-only effect, or another doubt; inactive = no such curve, though single readings can be large; an effect the other way counts as inactive or inconclusive.
SMILES,Sfp inh,miR-21 reporter,G9a inh,ALDH1A1 inh,LMNA splice mod,JMJD2E inh
COc1cc(C(=S)N2CCOCC2)cc(OC)c1OC(=O)Cc1ccccc1,-4%,1%,45µM*,?,19%[46 µM],3%
O=c1cc(CO)occ1O,-12%,nt,nt,-2%,nt,25µM*
CC(=O)c1cccc(OCC(O)CN2CC=C(c3ccccc3)CC2)c1 (stereo unspecified),-23%,-8%,?,22µM*,?,16µM*
COc1ccccc1N1C(=O)NC(=O)/C(=C/c2ccc3c(c2)Cc2ccccc2-3)C1=O,50µM*,-22%,?,?,1%,?
C=C1CC[C@H](O)C/C1=C/C=C1\CCC[C@]2(C)[C@H]1CC[C@H]2[C@@H](C)CCCC(C)C,-6%,nt,21%[21.5 µM],-14%[20.9 µM],-13%,2%[25.5 µM]
C=CC(C)(C)c1c2c(c(O)c3c(=O)c4ccc(O)c(O)c4oc13)C=CC(C)(C)O2,11%,nt,nt,-2%,nt,?
Oc1ccc(Cl)cc1Sc1cc(Cl)ccc1O,19%,nt,nt,?,nt,nt
O=C(O)/C=C/CO,17%,nt,22%[59 µM],-4%,nt,nt
Cc1ccc(NC(=O)Nc2ccc3nc(N4CCN(C)CC4)cc(C)c3c2)cc1F,nt,?,-31%[59 µM],nt,?,nt
C[C@]12CC[C@@H]3c4ccc(O)cc4[C@@H](O)C[C@H]3[C@@H]1CC[C@@H]2O,20%,-3%,14%,10%,?,1%
C#CCOC(C(=O)OCCN(C)C)(c1ccccc1)c1ccccc1,15%,nt,-27%[12.7 µM],nt,nt,nt
CN1CCN(c2oc(-c3ccc(COc4ccccc4)o3)nc2C#N)CC1,nt,-1%,16µM*,nt,0%[46 µM],nt
COc1ccc(N2CCN(CCCNC(=O)c3cnn(-c4ccc(F)cc4)c3-n3cccc3)CC2)cc1,nt,?,13µM*,nt,nt,nt
c1ccc(CCN2CCCCCC2)nc1,nt,nt,nt,13%[13.5 µM],nt,nt
Cc1ccc([N+](=O)[O-])cc1,nt,nt,-7%[0.501 µM],-3%,nt,nt
CN(C)c1ccc2c(c1)N=C(c1ccco1)OP2(=S)N1CCOCC1 (stereo unspecified),14µM*,-37%,14µM*,8.9µM*,1%,-9%
CN1CCN(c2ccc([N+](=O)[O-])c3no[n+]([O-])c23)CC1,-23%,?,5%[12.7 µM],nt,nt,14µM*
O=C(c1cccnc1)c1cc2ccccc2[nH]1,1%,-18%,-5%[59 µM],2%,2%,0%
COC(=O)COc1cc(Cl)c(Cl)cc1Cl,-2%,nt,nt,5%,?,11%
CCOC(=O)Cn1c(C)[n+](C)c2cc(Cl)c(Cl)cc21,16%,0%,45µM*,10%,12%[9.22 µM],-11%
Oc1ccc2c3c1O[C@H]1c4oc5ccccc5c4C[C@]4(O)[C@H](C2)N(CC2CC2)CC[C@@]314,-1%,nt,nt,3%,nt,-8%
O=C1OC(=O)C2C3CCC(O3)C12 (stereo unspecified),-23%,nt,-2%[59 µM],-6%,?,22µM*!
CC(=O)c1ccc2c(c1)C1C(Cl)C(Sc3ccccc3[N+](=O)[O-])CC1C(c1ccccc1[N+](=O)[O-])N2 (stereo unspecified),?,-4%,?,?,-14%,1%
CCN1C[C@]2(COC(=O)c3ccccc3N3C(=O)CC(C)C3=O)CC[C@H](OC)[C@@]34C5C[C@@H]6[C@@H](OC)C[C@@](O)(C5[C@H]6OC)[C@](O)([C@@H](OC)C23)[C@@H]14 (stereo partly specified),8%,nt,28%[59 µM],-13%,nt,nt
C=CCn1c(O)c(C(CC)=Nc2ccccc2NC(=O)CC)c(=O)[nH]c1=O,4%,-16%,?,11%,-6%,2%
SMILES,Sfp inh,miR-21 reporter,G9a inh,ALDH1A1 inh,LMNA splice mod,JMJD2E inh
CCCCOCCOP(=O)(OCCOCCCC)OCCOCCCC,nt,nt,nt,4%,nt,nt
CCCCCCCCCCCCCC(=O)OC1C(C)[C@@]2(O)C(C=C(CO)C[C@]3(O)C(=O)C(C)=C[C@H]23)[C@@H]2C(C)(C)[C@]12OC(C)=O (stereo partly specified),2%,nt,-31%[2.33 µM],?,nt,?
CN1CC[C@@]2(C)c3cc(OC(=O)Nc4ccccc4)ccc3N(C)[C@@H]12,14%,nt,16µM*,11µM*,nt,nt
Cc1cc(NC(=O)COC(=O)c2c(C)nn(Cc3ccccc3Cl)c2Cl)no1,?,-7%,-19%[2.33 µM],11%,2%,2%
O=C(O)CSCC(=O)N(Cc1ccccc1)c1nc(-c2ccccc2)c(-c2ccccc2)s1,-18%,-3%,?,nt,nt,nt
CCC(=O)C1=C(c2cccc([N+](=O)[O-])c2)N(C(=O)CC)n2c(nnc2C2CCCCC2)S1,nt,?,-35%[59 µM],nt,?,nt
Cc1cccc(-n2c(=S)[nH]c3ccccc3c2=O)n1,50µM*,1%,?,4%,23%[46 µM],-4%
CN1CC[C@@]2(C)c3cc(O)ccc3N(C)C2O1 (stereo partly specified),-28%,nt,nt,nt,nt,nt
CC(C)(c1ccc(OCC2CO2)cc1)c1ccc(OCC2CO2)cc1 (stereo unspecified),6%,nt,139%[59 µM],?,nt,nt
CCOP(=S)(OCC)Oc1ccc([N+](=O)[O-])cc1,nt,nt,nt,16µM*,nt,nt
ClCCCCl,nt,nt,nt,17%,nt,nt
COc1ccc(C(=O)Nc2ccc3c(c2)N(C)C(=O)c2ccccc2S3)cc1OC,nt,?,-6%[59 µM],nt,?,nt
O=[As](O)(O)c1ccc(Cc2ccc([As](=O)(O)O)cc2)cc1,nt,nt,nt,2.2µM*,nt,nt
O=C(CNC(=O)c1ccc(Br)cc1)NCC(=O)OCC(=O)c1ccc([N+](=O)[O-])cc1,-30%,-2%,?,1µM*,-6%,7%
CN(C)c1ccc(CCN2CCOCC2)cc1,nt,nt,-9%[2.33 µM],nt,nt,nt
CCN1C[C@]2(COC)CC[C@H](O)[C@@]34[C@@H]5C[C@H]6[C@@H](OC)[C@H]5[C@](O)(C[C@@H]6OC)[C@@](O)([C@@H](OC)[C@H]23)[C@@H]14,20%,nt,22%[21.5 µM],8%[20.9 µM],?,-2%[25.5 µM]
CC(C)CCOP(=O)(c1ccc(N(C)C)cc1)C(O)c1ccc(Cl)cc1Cl (stereo unspecified),?,28%,?,nt,nt,nt
C[C@H]1CCCC=CC2C[C@H](O)C[C@@H]2[C@H](O)/C=C\C(=O)O1 (stereo partly specified),-1%,nt,nt,-9%,nt,-3%
COc1cc(Br)c(CNCCc2ccc3c(c2)OCO3)cc1OC,-5%,-5%,8.9µM*,nt,nt,nt
CCOC(=O)c1c(C)n(Cc2ccco2)c2c1cc(O)c1ccccc12,?,-11%,16µM*,5%,0%,-27%
Cc1c(C(=O)c2cccc3ccccc23)c2cccc3c2n1[C@@H](CN1CCOCC1)CO3,7%,nt,?,?,nt,nt
Cc1ccc(-c2cn3c(=S)[nH]nc3s2)cc1,35µM*,-7%,1µM*,?,?,6.3µM*
